Experimental findings from PubChem BioAssay are described below.

SMILES strings stand for the structures. Calls of active or inactive are those of the source. Unless noted, no rule for the calls is given here.

A short description of test [1]: HepG2 liver cancer cell viability effects, profiling panel, resazurin fluorescence, 24 h, PK04 Diversity Set (AID 1172). The settings on record: higher = more signal. In general terms: Alamar Blue is a resazurin reagent that responds to reducing activity.
Test [2] can be described thus: basal S. cerevisiae growth modulation, no modifier, primary screen, OD600, strain BY4716, 24 h, basal condition (AID 1173). To be noted: OD600, 24 h, higher = more signal, called active from +8 up or from −8 down.
Test [3] can be described thus: MM1S myeloma cell viability, profiling panel, resazurin fluorescence, basal, 24 h, PK04 Diversity Set (AID 1174).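 Also: MM1S multiple myeloma cell line.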 The settings on record: higher = more signal, called active from +8 up or from −8 down.
Test [4] deals with Dihydroorotate dehydrogenase (quinone), mitochondrial (Plasmodium falciparum (isolate 3D7)) (UniProt Q08210). As to the kind of experiment: PfDHODH enzyme inhibitors, primary screen, biochemical, C-terminal His tag, absorbance 600 nm (AID 1175).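 Also: recombinant parasite enzyme with a five histidine tag at its C terminus.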 The settings on record: DCIP absorbance 600 nm, higher = more signal, called active from +8 up or from −8 down.
A short description of test [5]: P. aeruginosa biofilm formation inhibitors, primary screen, strain PAO1, LB-PBS medium, absorbance 600 nm (AID 1176). To be noted: P. aeruginosa PAO1 growth/biofilm, A600, 12 h; higher = more signal.
A short description of test [6]: S. cerevisiae RM11-1a growth modifiers, primary screen, strain RM11-1a, OD600, basal, 24 h (AID 1177).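 Also: cultures grown under basal conditions with no added stressor.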 To be noted: OD600, 24 h, higher = more signal, called active from +8 up or from −8 down.
A short description of test [7]: E. coli acrAB mutant growth effects, primary screen, E. coli filamentation inducers, strain DRC39, OD650, 24 h (AID 1178).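 Also: growth measured as culture turbidity by optical density at 650 nm.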 The settings on record: higher = more signal, called active from +8 up or from −8 down.
The nature of test [8]: E. coli acrAB mutant growth effects, primary screen, E. coli filamentation inducers, strain DRC39, OD650, 48 h (AID 1179).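 Also: screen aims at cell division blockers that make cells filament.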 The settings on record: E. coli DRC39 delta-acrAB growth, higher = more signal, called active from +8 up or from −8 down.
A short description of test [9]: RPMI8226 myeloma cell viability, profiling panel, resazurin fluorescence, basal, 24 h, PK04 Diversity Set (AID 1180).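 Also: RPMI8826 multiple myeloma cell line at 5000 cells per well.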 The settings on record: higher = more signal.
The target of test [10] is E3 ubiquitin-protein ligase XIAP (Homo sapiens) (UniProt P98170). In words: XIAP binders, primary screen, biophysical, small-molecule microarray, fluorescence 635 nm (AID 1181).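 Also: score merges 667 nm emission and signal to noise over triplicate slides.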 The settings on record: small-molecule microarray binding, higher = more signal.
Test [11] concerns XIP peptide (Xip251-270) binding. In words: small-molecule binders of XIP peptide, primary screen, biochemical, small-molecule microarray, fluorescence 635/667 nm, 0.1 µg/mL protein (AID 1182). To be noted: fluorescent protein binding, 635 nm, higher = more signal, called active from +8 up or from −8 down.
Test [12] deals with XIP peptide (Xip251-270). As to the kind of experiment: small-molecule binders of XIP peptide, primary screen, biochemical, small-molecule microarray, fluorescence 635/667 nm, 0.5 µg/mL protein (AID 1183). To be noted: small-molecule microarray binding, fluorescence 635 nm; higher = more signal.
Test [13] can be described thus: Plasmodium falciparum growth inhibition, primary screen, strain 3D7, DAPI fluorescence, 100 nL (AID 1184).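 Also: parasites grown inside human red blood cells in medium with human serum.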 To be noted: P. falciparum 3D7 growth, 3 d, higher = more signal.
Test [14] concerns the target Homeobox protein Hox-A13 (Mus musculus) (UniProt Q62424). In words: inhibitors of HoxA13-DNA binding, primary screen, biochemical, fluorescence polarization, labeled oligonucleotide (AID 1185). To be noted: 15 min, higher = more signal, called active from +8 up or from −8 down. For orientation: In fluorescence polarisation assays a small probe gives low polarisation when free and higher when bound to something large.

Test [15] can be described thus: inhibitors of hydroxyurea-induced Chk1 phosphorylation, primary screen, imaging, HeLa, phospho-Chk1 antibody, percent positive cells (AID 1186). The settings on record: hydroxyurea-induced phospho-Chk1 immunofluorescence imaging, higher = more signal.
Test [16] can be described thus: inhibitors of hydroxyurea-induced Chk1 phosphorylation, primary screen, imaging, HeLa, phospho-Chk1 nuclear intensity (AID 1187). The settings on record: hydroxyurea-induced phospho-Chk1 immunofluorescence imaging, higher = more signal.

Chain of Homeobox protein Hox-A13 (Mus musculus) (Q62424 whole entry, looked up): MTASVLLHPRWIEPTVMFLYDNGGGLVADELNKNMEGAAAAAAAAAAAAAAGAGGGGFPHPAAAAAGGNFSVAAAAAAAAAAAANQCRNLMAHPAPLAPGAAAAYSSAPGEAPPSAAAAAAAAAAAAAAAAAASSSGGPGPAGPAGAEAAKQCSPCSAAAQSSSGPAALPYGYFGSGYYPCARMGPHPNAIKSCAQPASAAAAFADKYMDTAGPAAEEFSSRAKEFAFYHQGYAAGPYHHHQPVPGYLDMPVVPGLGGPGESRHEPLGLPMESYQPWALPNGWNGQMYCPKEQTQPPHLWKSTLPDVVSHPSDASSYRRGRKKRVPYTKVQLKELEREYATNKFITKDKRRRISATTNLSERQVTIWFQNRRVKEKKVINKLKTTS
Chain of E3 ubiquitin-protein ligase XIAP (Homo sapiens) (P98170 whole entry, looked up): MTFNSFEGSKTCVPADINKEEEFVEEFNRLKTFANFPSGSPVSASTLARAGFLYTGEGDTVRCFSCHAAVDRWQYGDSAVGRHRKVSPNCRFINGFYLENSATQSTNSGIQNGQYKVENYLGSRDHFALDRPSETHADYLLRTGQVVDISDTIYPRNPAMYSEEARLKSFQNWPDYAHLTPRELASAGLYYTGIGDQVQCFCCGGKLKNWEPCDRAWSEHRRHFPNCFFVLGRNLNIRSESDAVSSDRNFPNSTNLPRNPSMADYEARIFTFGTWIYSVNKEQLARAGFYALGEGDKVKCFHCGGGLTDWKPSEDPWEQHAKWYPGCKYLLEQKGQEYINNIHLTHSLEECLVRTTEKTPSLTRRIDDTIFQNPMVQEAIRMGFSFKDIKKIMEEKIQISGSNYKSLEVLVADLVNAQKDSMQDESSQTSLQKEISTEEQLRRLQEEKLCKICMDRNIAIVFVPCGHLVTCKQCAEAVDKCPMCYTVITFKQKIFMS
Chain of Dihydroorotate dehydrogenase (quinone), mitochondrial (Plasmodium falciparum (isolate 3D7)) (Q08210 whole entry, looked up): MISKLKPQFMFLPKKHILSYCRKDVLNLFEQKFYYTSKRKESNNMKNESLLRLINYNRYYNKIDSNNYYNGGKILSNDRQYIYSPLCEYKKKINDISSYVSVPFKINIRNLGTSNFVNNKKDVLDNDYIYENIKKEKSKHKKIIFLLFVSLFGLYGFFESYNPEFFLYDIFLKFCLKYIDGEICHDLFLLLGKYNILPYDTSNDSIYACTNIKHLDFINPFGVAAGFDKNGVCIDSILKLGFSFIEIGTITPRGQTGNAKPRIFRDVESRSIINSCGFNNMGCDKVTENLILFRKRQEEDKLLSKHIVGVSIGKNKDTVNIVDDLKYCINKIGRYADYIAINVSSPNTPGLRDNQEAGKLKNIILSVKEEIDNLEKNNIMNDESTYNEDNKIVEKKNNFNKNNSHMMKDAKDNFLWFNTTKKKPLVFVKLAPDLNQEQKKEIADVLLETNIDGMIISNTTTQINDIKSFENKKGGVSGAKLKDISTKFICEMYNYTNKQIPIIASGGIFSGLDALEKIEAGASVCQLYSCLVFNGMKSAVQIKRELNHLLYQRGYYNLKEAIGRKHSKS

For `CCN(CC)c1ccc(N2CC=CC34O[C@@H]5C=CCOC(=O)[C@@H]5[C@H]3C(=O)N(CCCCCO)[C@@H]4C2=O)cc1` (some centres undefined), the z-score in test [1] was 0.34; in [2] it was 0.0663 (inactive); in [3], 1.08 (inactive); in [5] it was -0.193 (inactive); in test [6], -0.272 (inactive); in test [7], 0.831 (inactive). The z-score in test [8] was 0.349 (inactive); in [9], 0.225; in test [13] it was -0.232; in [14], -5.05 (inactive); in [15] it was -0.23 (inactive); in [16], -0.33 (inactive). Also, the composite z-score in test [4] is 0.618 (inactive); in test [10] it was 0.532; in [11] it was 0.614 (inactive); in [12], -0.982.

Regarding `C=CCOC(=O)[C@H]1[C@@H]2C(=O)O[C@@H](c3ccccc3)[C@@H](c3ccccc3)N2[C@@H](c2ccc(OCCOC(=O)[C@H]3C[C@H]4C(=O)N[C@@H](CCCC[N+](C)(C)C)C(=O)N4[C@H]3c3ccc(O)cc3)cc2)[C@]12C(=O)Nc1ccccc12`, the z-score was 0.767 in [1]; -2.24 (inactive) in [2]; 1.31 (inactive) in [3]; -0.723 (inactive) in test [5]; 0.0539 (inactive) in [6]; 0.402 (inactive) in [7]. In addition, the z-score was 0.0612 (inactive) in test [8]; 1.21 in [9]; 1.04 in test [13]; 6.97 (inactive) in test [14]; -0.179 (inactive) in [15]; -0.219 (inactive) in test [16]. Moreover, the composite z-score is -2.24 (inactive) in test [4], 0.0325 in [10], -0.436 (inactive) in test [11] and 0.487 in test [12].

For `CN(C)CCCC[C@@H]1NC(=O)[C@@H]2C[C@H](C(=O)NCCCCCCN)[C@H](c3ccc(O)cc3)N2C1=O`, the z-score in test [1] was -1.14; in test [2], 0.531 (inactive); in test [3], 0.427 (inactive); in [5], 0.643 (inactive); in [6], 0.793 (inactive); in test [7], 0.254 (inactive). Besides, the z-score in test [8] is -0.234 (inactive); in test [9], 0.109; in [13], 0.0094; in [14], -2.65 (inactive); in test [15], 0.136 (inactive); in test [16], -0.366 (inactive). Moreover, the composite z-score in [4] was -2.06 (inactive); in [10], -0.157; in test [11], 0.674 (inactive); in test [12], 0.0252.

`C=C[C@@H](C)[C@@H](OC(=O)Nc1ccc(OC)cc1)c1ccc(O)c2ccccc12`: the z-score is -1.42 in test [1]; -18.5 (active) in [2]; -5.02 (inactive) in test [3]; 1.43 (inactive) in test [5]; -22.2 (active) in test [6]; 0.99 (inactive) in [7]. For the same compound, the z-score was 0.224 (inactive) in test [8]; -4.37 in test [9]; -1.65 in [13]; -3.38 (inactive) in test [14]; 0.453 (inactive) in test [15]; 0.196 (inactive) in test [16]. The composite z-score is -3.79 (inactive) in test [4], -0.125 in [10], 1.36 (inactive) in [11] and -0.0477 in test [12].

With `Cc1ccc(S(=O)(=O)N2CC(C(=O)O)=CCC2c2ccccc2)cc1` (centres undefined), the z-score in test [1] is -1.31; in test [2], 0.558 (inactive); in test [3], -2.27 (inactive); in test [5] it was 0.12 (inactive); in [6], 0.437 (inactive); in [7] it was -1.28 (inactive). Further, the z-score in test [8] was -1.15 (inactive); in [9], -0.931; in test [13], -0.863; in [14], -2.63 (inactive); in test [15], -0.557 (inactive); in test [16], -0.655 (inactive). For the same compound, the composite z-score in test [4] is 0.154 (inactive); in [10] it was 0.155; in test [11] it was 0.624 (inactive); in test [12], 0.268.

Turning to `CCCC[C@H]1OB(O)C[C@H]2C1=C(COc1ccccc1)C[C@H]1C(=O)N(Cc3ccccc3)C(=O)[C@H]12`, the z-score in test [1] is 0.552; in [2], -1.91 (inactive); in test [3] it was 0.804 (inactive); in [5] it was -0.802 (inactive); in [6] it was -0.0955 (inactive); in [7], 0.875 (inactive). For the same compound, the z-score is -0.281 (inactive) in test [8]; 0.421 in test [9]; 0.589 in test [13]; -6.65 (inactive) in test [14]; 0.0918 (inactive) in test [15]; 0.206 (inactive) in test [16]. The composite z-score in [4] is -1.25 (inactive); in [10], 0.0617; in [11] it was -0.0195 (inactive); in [12], -0.0475.

For the compound `COc1ccc(CCNC(=O)[C@@]2(C)c3ccccc3C(=O)N(Cc3ccccc3)[C@H]2c2ccc(CO)cc2)cc1`, the z-score in test [1] was 0.976; in test [2], -1.12 (inactive); in test [3] it was 0.617 (inactive); in test [5] it was 0.938 (inactive); in [6], -0.803 (inactive); in test [7], 0.605 (inactive). The z-score in test [8] is 0.535 (inactive); in test [9], 1.43; in [13], -1.93; in [14] it was -4.95 (inactive); in test [15], -0.281 (inactive); in test [16], -0.173 (inactive). Further, the composite z-score in [4] was -0.984 (inactive); in [10], -0.138; in test [11] it was 1.12 (inactive); in [12], 0.859.

Take `Cc1ccc(N2C(=O)c3ccccc3[C@@H](C(=O)NC(C)C)[C@@H]2c2ccc(CO)cc2)nc1`: the z-score is 1.48 in test [1]; -1.69 (inactive) in test [2]; 1.09 (inactive) in [3]; 0.69 (inactive) in [5]; -0.434 (inactive) in test [6]; 0.282 (inactive) in [7]. Also, the z-score in [8] was 0.375 (inactive); in [9] it was 1.17; in test [13], 0.679; in test [14] it was -1.68 (inactive); in test [15] it was 0.364 (inactive); in [16], 0.43 (inactive). Further, the composite z-score was -0.309 (inactive) in [4], 0.147 in test [10], 0.262 (inactive) in test [11] and 0.82 in [12].

Turning to `CCCNC(=O)[C@@]1(C)c2ccccc2C(=O)N(Cc2cc(F)cc(C(F)(F)F)c2)[C@H]1c1ccc(CO)cc1`, the z-score was 1.08 in [1]; -0.769 (inactive) in test [2]; 1.16 (inactive) in test [3]; -0.164 (inactive) in [5]; 0.196 (inactive) in test [6]; 0.249 (inactive) in test [7]. In addition, the z-score in test [8] is 0.113 (inactive); in [9] it was 1.63; in test [13] it was -0.8; in [14], -3.51 (inactive); in [15] it was 0.309 (inactive); in [16] it was 0.226 (inactive). In addition, the composite z-score in test [4] was 0.134 (inactive); in [10], -0.181; in test [11] it was 1.33 (inactive); in test [12] it was 0.718.
